A selection follows.
aSyn 5UTR act = Activators via SNCA 5'UTR binding, MLPCN; AID 1814, 2009; 300,000 tested, 7.1% active; alpha-synuclein 5'UTR reporter, activators screen; activity score, % (tested at 7.5 µM), hits read low; in the data active = activity score below about -60%
A number is an active result; 0 = inactive.

SMILES	aSyn 5UTR act
Cc1cc(SCC(=O)c2ccccc2)n2ncc(-c3ccccc3)c2n1	-138.0
CN(C(=O)c1cc(-c2ccccc2)on1)C1CCCCC1	-188
Nc1nc2ccccc2n1/N=C/c1ccc(Br)cc1	-138.9
COc1ccc(NC(=O)CSc2ccccc2)cn1	-86
COc1cccc(NC(=O)c2ccco2)c1	-116
O=C(Nc1ccc(Cl)cc1)Nc1cccc2nsnc12	-126
COc1ccc(Nc2cc(C)c3ccc(O)cc3n2)cc1	-138
CC(C)(C)SCCNC(=O)/C=C/c1ccccc1	-113
O=C(Nc1ccc(F)cc1)Nc1cccnc1Cl	-81
O=C(NCC1CCCO1)c1cc(-c2ccccc2F)no1 (stereo not given)	-204.4
COc1cc(C(=O)Nc2ccc3c(c2)OCCO3)ccc1OC(F)F	-153.3
Nc1ncc(Br)cc1N=Cc1ccccc1	-197.2
O=C(CCl)NN1C(=O)NC(c2ccccc2)(c2ccccc2)C1=O	-86
COc1cc(NC(=O)c2c(OC)cccc2OC)ccc1NC(=O)c1cc2ccccc2o1	-205
Cc1nonc1C1CCCN1C(=O)c1cc(COc2ccc(F)cc2F)on1 (stereo not given)	-126
CCOC(=O)C1CCCN(C(=O)CC(C)c2ccccc2)C1 (stereo not given)	-115
Cc1cccc(C(=O)O/N=C/c2c(N3CCOCC3)n(C)c3ccccc23)c1	0
C/C(=N\Nc1ccc(C(=O)O)cc1)c1ccc(Cl)s1	-87
O=C(Nc1ccc(N2CCCCC2)cc1)C(Cl)c1ccccc1 (stereo not given)	-236
CCCCc1ccc(NC(=O)C2CCCO2)cc1 (stereo not given)	-97
O=C(CSc1ncn(-c2ccccc2)n1)c1cccs1	-177.5
COc1cc(/C=N/Nc2nncc3ccccc23)cc(OC)c1OC	-108.2
N/C(=N\OC(=O)c1ccc(Cl)cc1)c1ccc(Cl)cc1	-121.7
O=[N+]([O-])c1cc(-c2cnc3ccccc3n2)ccc1Oc1ccc(Cl)cc1	-65
CC(C)(C)n1ncc2c(=O)n(CC(=O)NCc3ccc(F)cc3)cnc21	-90
SMILES	aSyn 5UTR act
Cc1nnc(NCCc2ccccc2)c2ccccc12	-86
Cc1onc(-c2c(F)cccc2Cl)c1C(=O)O/N=C(\N)c1ccc([N+](=O)[O-])o1	-80
Cc1ccc(/C=N/Nc2ccc(C(=O)O)cc2)o1	-70
CC(=O)c1ccc(N2Cc3ccccc3C2=NC(=O)c2cccs2)cc1	-69
O=[N+]([O-])c1ccccc1OCc1nc(-c2cccs2)no1	-114
O=[N+]([O-])c1cccc(-c2cnc3ccccc3n2)c1	-93
COc1ccc(-c2ccc(C3C(C#N)=C(N)Oc4n[nH]c(C)c43)o2)cc1 (stereo not given)	-65.2
Cc1cccc(C)c1NC(=O)/C(C#N)=C/c1ccc(-c2ccc(C(=O)O)cc2)o1	-127.1
CCOC(=O)c1snc(C(=O)NC2CCCCC2)c1N	-150.3
Oc1[nH]c2ccccc2c1N=Nc1ccccc1F	-357
CCOC(=O)c1sc(N)c(C(=O)OCC)c1C	-65
O=C(/C=C/c1ccc[nH]1)c1ccccc1	-64
Cc1ccc(NC(=S)Nc2cc(C)on2)cc1	-71.3
Cc1cccnc1Nc1nc(-c2ccccc2)cs1	-128.3
CC(NC(=O)Cn1ncc(Cl)c(Cl)c1=O)C12CC3CC(CC(C3)C1)C2 (stereo not given)	0
COc1ccc(CNC(=O)Cn2cccc2C(=O)c2ccccc2C)cc1	-101
CCOc1ccccc1NC(=O)c1cccc(NC(=O)c2ccco2)c1	-185
O=C(CCc1nnc(C2(c3ccc(Cl)cc3)CCC2)o1)N1CCCC1	-72
Cc1ccc(NC(=O)Nc2ccc3c(c2)OCO3)c(Br)c1	-117.0
COc1ccc(Cl)cc1NC(=O)c1cc(-c2ccccc2O)n[nH]1	-118.0
Cc1nc2cc(N3CCCCC3)c(NC(=O)c3ccncc3)cc2c(=O)n1Cc1ccc(Cl)cc1	0
Cn1ncc(Br)c1C(=O)Nc1ccc(Br)cn1	-89
COc1cccc(C(=O)Nc2ccc3nc4n(c(=O)c3c2)CCCC4)c1	-76
CC(C)(C)c1ccc(-c2nnc(NC(=O)c3ccccc3)s2)cc1	-163
CC(C)/C=N/Nc1nc(-c2ccc(Br)cc2)cs1	-141.3
SMILES	aSyn 5UTR act
CCSc1ccc(/C(N)=N/OC(=O)c2cccs2)cn1	-120.4
O=C(NNc1c2ccccc2nc2ccccc12)c1ccccc1O	-92.9
N/C(=N\OC(=O)c1ccc(Br)cc1)c1ccccc1	-190
CC1(C)COCN1S(=O)(=O)c1ccc(C(=O)Nc2nnc(-c3ccc(Cl)s3)o2)cc1	0
COc1cc(C(=O)Nc2nc3ccccc3[nH]2)cc(OC)c1OC	-75.6
CCCNC(=O)Cn1nc([N+](=O)[O-])c([N+](=O)[O-])c1C	-77
O=c1c2ccccc2ncn1-c1ccc2c(c1)OCCO2	-111
CCN(CC)S(=O)(=O)c1cccc(-c2nc3n(n2)Cc2ccccc2-3)c1	-86.2
CCOC(=O)c1cnc(-c2ccccc2)nc1N(C)C	-241.3
Nc1nc2ccc(C(=O)Nc3ccccc3)cc2s1	-129
O=C(CSc1nc2ccccc2s1)N1CCCCC1	-110
COCCn1c(COc2ccc(C)cc2)nc2ccccc21	-95
Cc1ccc(NC(=O)c2ocnc2C)cc1Cl	-239.6
Cc1cc(C(=O)COc2ncnc3sccc23)c(C)n1C	-124.6
COc1ccc(/C=C2\SC(=S)N(CCC(=O)NC3C=CS(=O)(=O)C3)C2=O)cc1 (stereo not given)	0
COc1ccc(OCc2cc(C(=O)N3CCCCCCC3)no2)c(Cl)c1	-69
CCOc1ccc(NC(=O)c2cccs2)c([N+](=O)[O-])c1	-219
O=C(NC(=S)Nc1ccc(N2CCCCC2)cc1)c1ccco1	-182
COc1ccccc1CNC(=O)CCCc1ccccc1	-69
Cc1ccc(-n2cc(CN3CCC(CO)(Cc4ccccc4)CC3)cn2)cc1	-108
CN(C)CCn1cnc2c(c1=N)C(c1ccccc1)c1ccc3ccccc3c1O2 (stereo not given)	0
c1ccc(-c2ccc3sccc3n2)cc1	-173
CCOc1ccc2c(=O)c(Oc3ccccc3OCC)coc2c1	-100.2
CC(/C=N/NC(=O)c1cccnc1)=C\c1ccco1	-103
CCc1ccc(NC(=O)c2noc3c2CCCCC3)cc1	-182
SMILES	aSyn 5UTR act
Cc1ccc(-n2ncc3c(NCc4ccco4)ncnc32)cc1C	-183
O=C(COc1ccc2ccccc2c1)NC1CC1	-128
O=C(O)c1ccccc1N/N=C/c1cc(Br)cc(Br)c1O	-111
O=C(Nc1ccccc1)OCc1ccccn1	-102
O=[N+]([O-])c1cccc(/C=N/Nc2nccnc2Cl)c1	-147
O=C(Nc1c(F)cc(F)cc1Br)c1cc(-c2ccc(O)cc2)on1	-101
C/C(=N\NC(=O)c1ccc2c(c1)OCO2)c1ccc(O)cc1	-64.5
CC(=O)c1c(C)[nH]c(C(=O)OCCOc2ccccc2)c1C	0
Cc1ccc2c(c1)C(=NC1CCCCC1)c1cc3ccccc3nc1-2	-206
O=C(O)c1cccc(N/N=C/c2cc(Br)cc(Br)c2O)c1	-232
O=c1cc(-c2ccc(O)cc2)oc2cc(O)cc(O)c12	-269
COc1ccc(S(=O)(=O)N2c3cc(Cl)ccc3Oc3nc4ccccc4nc32)cc1	0
CCn1cc(Br)c(C(=O)Nc2sc3c(c2C(N)=O)CCCC3)n1	-102.2
N#Cc1ccccc1N/C=C/C(=O)c1ccc(Cl)cc1	-169
COc1ccc(OCc2cc(C(=O)N3CCCC(O)C3)no2)c2ccccc12 (stereo not given)	-104
COC(=O)c1sc(NC(=S)NC(=O)c2cccc(Br)c2)nc1C	-104
O=C(Nc1ccc2c(c1)OCCO2)c1cccc(Cl)c1Cl	-140
O=C(NCC1CCCO1)c1ccc(-c2ccccc2Cl)o1 (stereo not given)	-115.3
O=C(CCN1C(=O)/C(=C/c2ccc(F)cc2)SC1=S)NC1C=CS(=O)(=O)C1 (stereo not given)	-73
CC(=O)Nc1ccc(-c2nc3c(C)cccc3[nH]2)cc1	-140.8

From PubChem BioAssay
